Data on eight compounds can be found in PubChem BioAssay (NCI).

Compounds without any hit were thinned out: in the full panel of roughly 83,000, 20% have a hit.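 Activity criterion: percent growth below 10, measured after cells in 96-well plates were exposed to a single compound concentration for 48 hours.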 A number with no mark means an inactive call. Active and inactive are the calls of the source.

Holding throughout (experiment): NCI-60 one-dose screen, 48 h (100 = growth as untreated, 0 = no growth, -100 = all killed)
Common to all, as to conditions: 10 µM unless noted

Experiment [1] concerns NCI-H23 lung.
Experiment [2] concerns NCI-H226 lung.
The subject of experiment [3] is NCI-H322M lung.
The test system of experiment [4] is HOP-62 NSCLC.
In experiment [5] the test system is NCI-H460 lung.
Experiment [6] concerns HOP-92 NSCLC.
For experiment [7], the system named is NCI-H522 lung.
Experiment [8] relates to A549/ATCC NSCLC.
For experiment [9], the system named is 786-0 renal.
Experiment [10] has as its system COLO 205 colon.
Experiment [11] relates to DU-145 prostate.
In experiment [12] the test system is K-562 leukemia.
Experiment [13] relates to MALME-3M melanoma.
Experiment [14] has as its system MDA-MB-231 breast.
The subject of experiment [15] is RXF 393 renal.
The test system of experiment [16] is SF-268 CNS.
Experiment [17] concerns SF-295 CNS.
For experiment [18], the system named is SF-539 CNS.
The test system of experiment [19] is UACC-257 melanoma.
Experiment [20] relates to M14 melanoma.

Consider `CCOC(=O)C1C(=O)C=C(c2ccc(OC)cc2)CC1c1sc(N(C)Cc2ccccc2)nc1Cl` (centres undefined), for which the growth is 77.7% in experiment [1]; 82.6% in experiment [2]; 76.1% in [3]; 81.6% in experiment [4]; 82.8% in experiment [5]; 29.8% in experiment [6]. In addition, the growth in [7] is 68.7%; in [8], 82%; in experiment [9], 84.6%; in experiment [10], 108%; in experiment [11], 91.5%; in experiment [12] it was 68.4%. Moreover, the growth was 93.4% in [13]; 68.3% in [14]; 93.9% in experiment [15]; 74.4% in [16]; 83.6% in experiment [17]; 84.7% in experiment [18]. For the same compound, the values for the growth in [19] and in experiment [20] were 91.2% and 87.6%, respectively.
`Cn1cc(-c2cnc3ccc(NC(=O)Nc4ccc(F)c(Br)c4)cc3n2)cn1`: the growth in experiment [1] was 32%; in experiment [2] it was 16.7%; in [3] it was 46.3%; in [4], 0.864% (active); in experiment [5], 32.4%; in experiment [6], -15.5% (active). Further, the growth in [7] is 8.07% (active); in experiment [8] it was 22.5%; in experiment [9], 38.7%; in [10], 1.03% (active); in experiment [11] it was 39.4%; in experiment [12], 11.2%. The growth in experiment [13] was 35.9%; in experiment [14], 23.4%; in [15] it was -22.3% (active); in [16], 49.6%; in experiment [17], -3.9% (active); in experiment [18] it was 52.9%. Further, the growth in [19] is 47.6%; in experiment [20], 4.13% (active).
Turning to `COc1c2occc2c(OC)c2c(=O)c(-c3cc(-c4ccc(F)cc4)c(C#N)c(N)n3)c(C)oc12`, the growth in experiment [1] was 36.1%; in experiment [2], 72.1%; in experiment [3] it was 40.3%; in experiment [4], 27.9%; in [5] it was 24.9%; in experiment [6], 30.6%. For the same compound, the growth in [7] was 49.4%; in experiment [8], 25.2%; in experiment [9], 51.2%; in [10], 27.2%; in [11] it was 30.3%; in experiment [12], 19.5%. Further, the growth in [13] was 88.8%; in [14], 30%; in experiment [15] it was 44.4%; in experiment [16], 35.5%; in experiment [17], 56.5%; in experiment [18] it was 67.7%. Further, the growth in [20] is 70.6%.
Take `CCc1ccc(-c2ccc(=O)n(-c3ccc(S(N)(=O)=O)cc3)n2)cc1`: the growth in experiment [1] was 59.9%; in experiment [2], 94.1%; in experiment [3], 115%; in experiment [4] it was 56.9%; in experiment [5], 12.6%; in [6], 65.7%. Also, the growth in experiment [7] is -33.6% (active); in [8], 18%; in [9] it was 50%; in experiment [10], 26%; in [11], 59.6%; in experiment [12], 11%. Besides, the growth in [13] was 35.6%; in experiment [14], 66.8%; in [15] it was -31.8% (active); in experiment [16] it was 42.1%; in experiment [17], 18.4%; in experiment [18], 43.6%. For the same compound, the growth in experiment [19] was 22.3%; in experiment [20], 17.7%.
For `CO[C@H]1NC(=O)N(S(=O)(=O)c2ccc(Cl)cc2)[C@@H]1OC`, the growth in [1] is 107%; in [2], 131%; in [3], 111%; in [4], 93.1%; in experiment [5] it was 110%; in experiment [6], 114%. Further, the growth in [7] was 105%; in [8], 98.2%; in experiment [9], 103%; in [10], 108%; in experiment [11], 115%; in experiment [12], 93.2%. Further, the growth in experiment [13] was 101%; in experiment [14], 108%; in experiment [15], 119%; in [16] it was 102%; in experiment [17], 92.1%; in experiment [18], 98.7%. Further, the figures for the growth in [19] and in [20] were 106% and 115%, respectively.
Consider `COc1ccc(OC)c(/C=C2\Oc3cc(OCCCN4CCCC4)ccc3C2=O)c1`, for which the growth in experiment [1] was 80.6%; in experiment [2], 88.7%; in experiment [3], 88.9%; in experiment [4], 95.6%; in experiment [5], 61.3%; in experiment [6] it was 77.6%. For the same compound, the growth was 89.6% in experiment [7]; 81.2% in experiment [8]; 84.2% in experiment [9]; 85.6% in experiment [10]; 79.6% in experiment [11]; -5.23% (active) in [12]. The growth in [13] is 104%; in experiment [14], 68.8%; in [15], 73.4%; in experiment [16], 79.8%; in experiment [17] it was 97.4%; in experiment [18], 46%. The growth in experiment [19] was 40.5%; in experiment [20], -2.52% (active).
For the compound `CN1C(=O)N(C)C2C1NN=c1s/c(=C\C=C\c3ccccc3)c(=O)n12` (centres undefined), the growth in experiment [1] is 64.3%; in [2] it was 61.9%; in experiment [3], 68.4%; in experiment [4] it was 67.3%; in [5] it was 23.3%; in [6] it was 63.9%. Further, the growth was 38.7% in experiment [7]; 52.7% in [8]; 71.3% in experiment [9]; 42.1% in experiment [10]; 69.3% in experiment [11]; 20.6% in experiment [12]. Moreover, the growth in [13] is 62.6%; in experiment [14], 65%; in [15] it was 77.7%; in experiment [16], 67.2%; in [17], 45.7%; in [18] it was 54.8%. Further, the growth in experiment [19] is 73.4%; in [20], 41.5%.
Take `CCOC(=O)C1CCNC(=O)C1=O` (centres undefined): the growth in experiment [1] is 107%; in [2], 97%; in [3], 144%; in experiment [4] it was 112%; in experiment [5] it was 113%; in experiment [6] it was 102%. For the same compound, the growth in experiment [7] was 116%; in [8], 109%; in [9] it was 98%; in [10], 114%; in [11], 115%; in [12] it was 109%. For the same compound, the growth in experiment [13] was 126%; in experiment [14], 106%; in experiment [15], 108%; in [16], 108%; in experiment [17] it was 122%; in experiment [18], 112%. The growth is 126% in experiment [19] and 108% in experiment [20].
